Records with an inconclusive call do not appear. A call without a number means that no potency is given here. Calls of active or inactive are those of the source. Calls come from the whole dose curve; as a rule, active = well fitted cell-killing curve with a large enough effect in the repeat runs; inconclusive = weak or mixed curves, or effect the other way; inactive = no such curve, though single readings can be large or run the other way.
test: qHTS assay to identify small molecule antagonists of the progesterone receptor (PR) signaling pathway - cell viability counter screen (AID 1346798); conditions: PR-UAS-bla HEK293T viability, CellTiter-Glo luminescence, 16 h; series mostly up to 92.4 µM; note: nearly all actives have a fitted effect of over 50% in size
Source text: National Center for Advancing Translational Sciences [NCATS]
NIH Chemical Genomics Center [NCGC]
U.S. Environmental Protection Agency [EPA]
National Institutes of Environmental Health Sciences [NIEHS]
National Toxicology Program [NTP]
U.S. Food and Drug Administration [FDA]
Progesterone receptor (PR), a nuclear hormone receptor, plays an important role in development, metabolic homeostasis and reproduction. It is activated by the steroid hormone progesterone. Endocrine disrupting chemicals (EDCs) and their interactions with steroid hormone receptors like PR causes disruption of normal endocrine function. To identify the compounds that inhibit PR signaling, a PR-UAS-bla GripTite cell line i.e. PR-UAS-bla HEK293T (Invitrogen, Carlsbad, CA, USA) containing a beta-lactamase reporter gene under the control of an UAS response element was used to screen Tox21 10K compound library. The cytotoxicity of the Tox21 compound library against the PR-bla cell line was tested in parallel by measuring the cell viability using CellTiter-Glo assay in the same wells.
Tox21 Assay Protocol Summary:
PR-UAS-bla HEK293T cells were dispensed at 3,000 cells/4 uL of assay medium containing 2% charcoal stripped FBS per well into black wall/clear-bottom 1536-well plates using a Multidrop Combi (ThermoFisher Scientific, Waltham, MA) dispenser. After the assay plates were incubated at a 37C and 5% CO2 for 4 hr, 23 nL of compounds dissolved in DMSO, positive controls or DMSO only was transferred to the assay plate by a Pintool station (Kalypsys, San Diego, CA), followed by addition of 1 uL of R5020 in assay medium using a Flying Reagent Dispenser (FRD, Aurora Discovery, San Diego, CA). The plates were incubated at 37C and 5% CO2 for 16 hr. Then 1 uL of LiveBLAzer B/G FRET substrate was added using a Flying Reagent Dispenser, the plates were incubated at room temperature for 2 hours, and fluorescence intensity was measured by an Envision plate reader (PerkinElmer, Shelton, CT). For cell viability readout that measures cytotoxicity, 4 uL/well of CellTiter-Glo reagent was added into the assay plates using a FRD. After 30 min incubation at room temperature, the luminescence intensity in the plates was measured using a ViewLux (PerkinElmer) plate reader.

SMILES | Potency
Nc1ccc(N)c(Cl)c1 | inactive
Nc1cc([N+](=O)[O-])ccc1C(=O)O | inactive
O=S1(=O)CCCO1 | inactive
Clc1ccc(Sc2cc(Cl)c(Cl)cc2Cl)cc1 | inactive
Cc1ccc(S(=O)(=O)NCl)cc1 | inactive
C=CCOC(=O)C(=C)C | inactive
CCCCCC1C(=O)CCC1CC(=O)OC (stereo not given) | inactive
NC[C@H](O)c1ccc(O)c(O)c1 | inactive
Cc1ccc(N)c([N+](=O)[O-])c1 | inactive
CN(C)/N=N/c1nc[nH]c1C(N)=O | inactive
CCCOCCO | inactive
C1COCCN1 | inactive
CC(C)=CCO | inactive
CCCCCCCCCCCCO | inactive
OCCNCCO | inactive
CC1(C)OC(=O)NC1=O | inactive
[O-]/[N+](=N\O)c1ccccc1 | inactive
CC(=O)O[C@]1(C(C)=O)CC[C@H]2[C@@H]3C=C(Cl)C4=CC(=O)CC[C@]4(C)[C@H]3CC[C@@]21C | inactive
Nc1ccc(O)c(N)c1 | inactive
OC[C@H]1O[C@@H]2O[C@H]3[C@H](O)[C@@H](O)[C@@H](O[C@H]4[C@H](O)[C@@H](O)[C@@H](O[C@H]5[C@H](O)[C@@H](O)[C@@H](O[C@H]6[C@H](O)[C@@H](O)[C@@H](O[C@H]7[C@H](O)[C@@H](O)[C@@H](O[C@H]1[C@H](O)[C@H]2O)O[C@@H]7CO)O[C@@H]6CO)O[C@@H]5CO)O[C@@H]4CO)O[C@@H]3CO | inactive

SMILES | Potency
CCCCCCOCCOCCO | inactive
C[N+](C)(C)CCO | inactive
CCCCCCC(C)O (stereo not given) | inactive
c1ccc2c(c1)ccc1ncccc12 | inactive
C/C=C/C(=O)N(CC)c1ccccc1C | inactive
CC[C@]12CCCN3CCc4c(n(c5ccccc45)[C@@](O)(C(=O)OC)C1)[C@@H]32 | inactive
CC(=O)[C@H]1CC[C@H]2[C@@H]3CC=C4C[C@@H](O)CC[C@]4(C)[C@H]3CC[C@]12C | inactive
C=C[C@H]1CN2CC[C@H]1C[C@@H]2[C@@H](O)c1ccnc2ccc(OC)cc12 | inactive
Cc1cccc(Nc2ccccc2C(=O)O)c1C | inactive
Cc1ccc(S(=O)(=O)O)cc1C | inactive
CC1(C)NC(=O)N(c2ccc([N+](=O)[O-])c(C(F)(F)F)c2)C1=O | inactive
IC(I)I | inactive
CC1=CC(C)(C)Nc2ccccc21 | inactive
COC(=O)C(C)Oc1ccc(Oc2ncc(C(F)(F)F)cc2Cl)cc1 (stereo not given) | inactive
Oc1c(Cl)ccc(Cl)c1Cl | inactive
O=C1CCc2ccccc2O1 | inactive
O=C1OC2(c3ccccc31)c1cc(I)c(O)c(I)c1Oc1c2cc(I)c(O)c1I | inactive
c1ccc2c(c1)[nH]c1ccccc12 | inactive
Cc1ccc2c(c1)C(=O)OC2=O | inactive
c1ccc2c(c1)ccc1cc3c(ccc4ccccc43)cc12 | inactive

Source: PubChem BioAssay (Tox21)
